This is part of a sample that, as a whole, favours compounds with a hit. Of some 83,000 tested, about 20% had one in any assay.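 Cells were grown in 96-well plates and exposed to the test compound at a single concentration for 48 hours; results are reported as percent growth, with values below 10 considered active.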 A number with no mark means an inactive call. Calls of active or inactive are those of the source.
Columns and labels:
Assay in all cases: NCI-60 one-dose screen, 48 h (100 = growth as untreated, 0 = no growth, -100 = all killed)
Conditions in all cases: 10 µM unless noted
NCI-H23 lung = tested on: NCI-H23 lung
NCI-H226 lung = tested on: NCI-H226 lung
NCI-H322M lung = tested on: NCI-H322M lung
HOP-62 NSCLC = tested on: HOP-62 NSCLC
NCI-H460 lung = tested on: NCI-H460 lung
NCI-H522 lung = tested on: NCI-H522 lung
A549/ATCC NSCLC = tested on: A549/ATCC NSCLC
786-0 renal = tested on: 786-0 renal
COLO 205 colon = tested on: COLO 205 colon
DU-145 prostate = tested on: DU-145 prostate

SMILES | growth (NCI-H23 lung) | growth (NCI-H226 lung) [%] | growth (NCI-H322M lung) | growth (HOP-62 NSCLC) | growth (NCI-H460 lung) | growth (NCI-H522 lung) | growth (A549/ATCC NSCLC) | growth (786-0 renal) | growth (COLO 205 colon) | growth (DU-145 prostate)
Nc1nonc1-c1nc2ccccc2n1CC(=O)Nc1ccc2c(c1)COC2=O | 86.3% | 87.7 | 107% | 83.8% | 95.7% | 61.6% | 88.8% | 93% | 98.4% | 108%
Clc1cc(Cl)c(OCC#CI)cc1Cl | 97.3% | 43.1 | 127% | 108% | 100% | 18% | 101% | 98.9% | 5.9% (active) | 86.8%
N#Cc1cccc(/C=C(/C(=O)c2ccccc2)c2ccccc2)c1 | 81.2% | 71.7 | 77.8% | 94.5% | 77.5% | 57.8% | 62.8% | 76.2% | 96.8% | 37%
O=C(/C=C/c1ccc(O)c(O)c1)N1CCN(c2ccc(Cl)cc2)CC1 | 62.9% | 63.8 | 85.1% | 88.2% | 46.4% | -3.39% (active) | 61.2% | 73.1% | 71.4% | 69.4%
COc1cccc(/C=C2\COc3ccc(O)c(O)c3C2=O)c1OC | 60.5% | 62.8 | 32.7% | 19% | 3.8% (active) | -33.3% (active) | 32.5% | -6.52% (active) | 72.7% | 2.64% (active)
Clc1nc(Cl)c2ncn(-c3ccccc3)c2n1 | 99.9% | 93.4 | 76.8% | 99.4% | 89.2% | -68.9% (active) | 95.3% | 88.5% | 80.9% | 36.7%
CCOC(=O)C(Cc1ccccc1)(C(=O)OCC)C(Br)C(=O)c1ccccc1 (stereo not given) | 84.4% | 88 | 83.9% | 95.6% | 93% | 22.5% | 80.2% | 50% | 63% | 93%
Cc1c(C)c(N2C(=O)C=CC2=O)c(C)c(C)c1N1C(=O)C=CC1=O | 96.3% | 108 | 112% | 91.6% | 115% | -49.4% (active) | 89.6% | 93.2% | 78.7% | 104%
O=C(Nc1nc(-c2ccccc2)cs1)c1cc(O)c(O)c(O)c1 | 59.6% | 67.9 | 69.1% | 46.4% | 34.7% | -29.4% (active) | 46.2% | 41.6% | 84.5% | 57.7%
COc1ccc(-c2cncn2-c2ccc(-c3nc4cc(OC)c(OC)c(OC)c4s3)cc2)cc1N | 72.9% | 64.5 | 84.1% | 101% | 51.4% | 46% | 47.9% | 55.2% | 46.2% | 92.6%
CCOC(=O)/C=C(/C)Sc1cc(O)c2ccccc2c1O | -71.4% (active) | 89.4 | -19.9% (active) | 157% | -64% (active) | 12.7% | -34.1% (active) | 159% | 46.6% | -100% (active)
COc1cc(/C=C/C(=O)c2c(-c3ccc(F)cc3)nc3sc(C)nn23)cc(OC)c1OC | 51.4% | 38.9 | 52.6% | 9.53% (active) | 11.8% | -27% (active) | 12.2% | 24.6% | 33% | 0.196% (active)
Cc1ccc(C(O)C2=CC(=O)c3ccccc3C2=O)cc1 (stereo not given) | 89.2% | 94.9 | 99.3% | 104% | 98.4% | 95.7% | 102% | 110% | 107% | 111%
COc1ccc(C2=NN(C(C)=O)C(c3cc(OC)c(OC)c(OC)c3)C2)cc1 (stereo not given) | 101% | 119 | 119% | 105% | 108% | 67.7% | 108% | 108% | 108% | 107%

From PubChem BioAssay (NCI)
